Laboratory results taken from PubChem BioAssay (NCI).
This is part of a sample that, as a whole, favours compounds with a hit. Of some 83,000 tested, about 20% had one in any assay.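 Single-dose data. Exposure time 48 hours. Values below 10 considered active.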 The source made the active and inactive calls.

Columns and labels:
Assay in all cases: NCI-60 one-dose screen, 48 h (100 = growth as untreated, 0 = no growth, -100 = all killed)
Conditions in all cases: 10 µM unless noted
[1] = system: NCI-H23 lung
[2] = system: NCI-H226 lung
[3] = system: NCI-H322M lung
[4] = system: HOP-62 NSCLC
[5] = system: HOP-92 NSCLC
[6] = system: NCI-H522 lung
[7] = system: A549/ATCC NSCLC
[8] = system: 786-0 renal
[9] = system: COLO 205 colon
[10] = system: K-562 leukemia
[11] = system: MALME-3M melanoma
[12] = system: MDA-MB-231 breast
[13] = system: RXF 393 renal
[14] = system: SF-268 CNS
[15] = system: SF-295 CNS
[16] = system: SF-539 CNS
[17] = system: UACC-257 melanoma
[18] = system: M14 melanoma
[19] = system: DU-145 prostate
[20] = system: NCI-H460 lung

Measured: growth

COCCn1c(Nc2ccc(C(=O)NO)cc2)nc2ccccc21
inactive: [1] 72.8% | [2] 89.6% | [3] 76.5% | [4] 74.8% | [5] 27.7% | [6] 30.9% | [7] 69.2% | [8] 84.4% | [9] 50.7% | [10] 34.6% | [11] 30.6% | [12] 81.5% | [13] 39.1% | [14] 82.3% | [15] 61.9% | [16] 62% | [17] 27.8% | [18] 51.6%

CCOC(=O)c1ccc(NCCC(=O)O)cc1
inactive: [1] 107% | [2] 100% | [3] 104% | [4] 95.9% | [5] 89.4% | [6] 91.3% | [7] 103% | [8] 96.2% | [9] 121% | [19] 126% | [10] 90.4% | [11] 110% | [12] 122% | [13] 111% | [14] 119% | [16] 112% | [17] 104% | [18] 104%

COc1ccc2[nH]cc(/C=C3\C(=O)Nc4ccccc43)c2c1
inactive: [1] 42.3% | [2] 62.1% | [4] 28.8% | [20] 26% | [5] 31.3% | [6] 17.5% | [7] 26.5% | [8] 53.8% | [9] 40.6% | [19] 47.1% | [11] 57.5% | [12] 38.9% | [13] 33.3% | [14] 62.5% | [15] 45.5% | [16] 25.8% | [17] 28.2% | [18] 11%
active: [10] 3.31%

Nc1cccc(S(=O)(=O)c2cccc(N)c2)c1
inactive: [1] 111% | [2] 107% | [3] 124% | [4] 111% | [5] 97% | [6] 111% | [7] 111% | [8] 108% | [9] 117% | [10] 10.5% | [11] 115% | [12] 105% | [13] 138% | [14] 107% | [15] 100% | [16] 113% | [17] 119% | [18] 107%

COc1ccc(-c2nc(-c3cc(OC)cc(OC)c3)[nH]c2-c2ccc(OC)cc2)cc1
inactive: [1] 39.1% | [2] 48.7% | [3] 60.6% | [4] 91.8% | [5] 23.7% | [6] 20.9% | [7] 46.7% | [8] 63.8% | [9] 34.2% | [19] 78.5% | [10] 16.3% | [11] 70.9% | [12] 58.7% | [13] 54.5% | [14] 88.6% | [16] 80.5% | [17] 62.9% | [18] 49.7%

COC(=O)C(CCC(=O)CCl)N1C(=O)c2ccccc2C1=O (centres undefined)
active: [6] -15.1%
inactive: [1] 79.1% | [2] 70.1% | [3] 91.7% | [4] 79.9% | [5] 49.7% | [7] 104% | [8] 60.3% | [9] 87.8% | [19] 87.6% | [10] 28.6% | [11] 42.2% | [12] 84.6% | [13] 25.8% | [14] 56.5% | [16] 64.9% | [17] 69.7% | [18] 39.9%

COc1c(-c2cc(-c3ccc(C)o3)[nH]c(=O)n2)c(O)cc2occc12
inactive: [1] 68.8% | [2] 67.3% | [3] 90.7% | [4] 52.1% | [5] 67.3% | [6] 36.1% | [7] 47.1% | [8] 93.9% | [9] 104% | [19] 78.2% | [10] 16.8% | [11] 69.2% | [12] 70.8% | [13] 56.3% | [14] 69.8% | [15] 77.6% | [16] 69.9% | [17] 78.7% | [18] 44.7%

CCc1ccc(-c2ccc(NC3CCCCCC3)nn2)cc1S(N)(=O)=O
inactive: [1] 106% | [2] 104% | [3] 110% | [4] 120% | [5] 94.2% | [6] 87.7% | [7] 98.2% | [8] 103% | [9] 115% | [19] 114% | [10] 112% | [11] 104% | [12] 109% | [13] 115% | [14] 117% | [16] 98.9% | [17] 100% | [18] 104%

Cc1cc(C)cc(Nc2cc(C)nc3nc(C(F)(F)F)nn23)c1
active: [6] 6.54% | [16] 4.14%
inactive: [1] 40% | [2] 37.8% | [3] 25% | [4] 47.8% | [5] 69.8% | [7] 27.5% | [8] 36.6% | [9] 16.7% | [19] 38.1% | [10] 20.2% | [11] 45.5% | [12] 50.1% | [13] 52.1% | [14] 28.7% | [17] 30.7% | [18] 24%
